# In PubChem BioAssay (NCATS):
# Records with an inconclusive call do not appear. Values without a mark were called inactive. Calls of active or inactive are those of the source. Calls come from the whole dose curve; as a rule, active = well fitted inhibition curve with a large enough effect; inconclusive = small, poorly fitted or top-dose-only effect; inactive = no such curve, though single readings can be large or run the other way.
# Target: Cytochrome P450 3A7 (Homo sapiens) (UniProt P24462)
# Assay: Cytochrome P450 family 3 subfamily A member 7 (CYP3A7) small molecule antagonists: luciferase biochemical qHTS assay (AID 1963596); note: nearly all actives have a fitted effect of over 40% in size
# Conditions: P450-Glo CYP3A7 enzyme luminescence, 1 h; series mostly up to 57.4 µM; activity change, negative = inhibition: at the top concentration
# Description: National Center for Advancing Translational Sciences [NCATS] Assay Overview: Cytochrome P450 (CYP) enzymes are membrane-bound hemeproteins that play a key role in metabolism of drugs and xenobiotics. The CYP3A subfamily is the most abundant, representing 30% of the total adult hepatic CYP content, whereas CYP3A7 is found predominantly in human fetal liver and accounts up to 50% of the total fetal hepatic CYP content. Testing the effect of chemicals on CYP isozymes is useful to minimize the adverse drug reactions and toxicities in the drug development process. Chemicals were tested for their effect on CYP enzyme activities by using P450-Glo (TM) screening systems (Promega Corporation, Madison, WI). These systems provide a luminescent method containing proluciferin substrates and are converted to luciferin products by CYP isozymes. The luciferin products formed are detected with a luciferin detection reagent, and the amount of light produced is proportional to CYP activity. P450-Glo (TM) CYP3A7 screening system (Catalog. No. V8812) was used to detect the compounds that interfere with CYP3A7 activity. The positive control compound used for CYP3A7 assay is ketoconazole (Sigma-Aldrich, St. Louis, MO).
# Assay Protocol Summary: Two ul of enzyme-substrate mix was dispensed into medium binding white/solid 1536-well plates (Greiner Bio-One North America Inc., Monroe, NC) using a Flying Reagent Dispenser (FRD, Aurora Discovery, San Diego, CA). Compounds dissolved in DMSO, and positive control (ketoconazole) were transferred to the assay plates at 23 nl using a Pintool station (Wako, San Diego, CA). The assay plates were incubated at room temperature for 10 min. Then 2 ul of NADPH regeneration solution was added to each well of the assay plates using an FRD and incubated at room temperature for 1 h. The reaction was stopped by adding 4 ul of detection reagent using an FRD and after 20 min incubation at room temperature the luminescence signal was measured using a ViewLux plate reader (Perkin Elmer, Shelton, CT). Data were expressed as relative luminescence units.
# % is set by controls: 0 for no effect and ±100 for the full control effect; potency is the fitted concentration of half-maximal effect.
# Cytochrome P450 3A7 (Homo sapiens), sequence (P24462 whole entry, looked up): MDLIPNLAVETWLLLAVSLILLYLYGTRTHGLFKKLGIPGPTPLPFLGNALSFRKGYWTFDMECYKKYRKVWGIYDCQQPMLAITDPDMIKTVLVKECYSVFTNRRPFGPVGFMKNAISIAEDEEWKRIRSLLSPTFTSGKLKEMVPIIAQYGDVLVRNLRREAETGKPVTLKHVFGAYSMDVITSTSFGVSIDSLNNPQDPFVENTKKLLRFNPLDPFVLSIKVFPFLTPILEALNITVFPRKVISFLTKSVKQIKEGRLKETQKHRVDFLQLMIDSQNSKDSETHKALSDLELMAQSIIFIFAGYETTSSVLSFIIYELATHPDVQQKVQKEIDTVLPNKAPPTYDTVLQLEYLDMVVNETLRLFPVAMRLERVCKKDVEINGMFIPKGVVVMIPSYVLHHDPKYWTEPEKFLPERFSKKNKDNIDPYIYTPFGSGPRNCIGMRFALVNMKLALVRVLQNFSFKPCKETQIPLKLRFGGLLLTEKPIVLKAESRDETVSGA
Structure (SMILES),"activity change, negative = inhibition",Potency
CCc1ccc(C2CCNCC2)cc1,-17.8%,
CC(=O)OC1C[C@H](O[C@@H]2C(O)C[C@H](O[C@@H]3C(O)C[C@@H](OC4CC[C@]5(C)C(CCC6C5CC(O)[C@@]5(C)C(C7=CC(=O)OC7)CC[C@@]65O)C4)OC3C)OC2C)O[C@H](C)[C@H]1O[C@H]1OC(CO)C(O)C(O)C1O (stereo not given in full),-5.82%,
CCC1(c2ccccc2)CCC(=O)NC1=O (stereo not given),40.5%,
CC(C)(O)C(Cl)(Cl)Cl,25.7%,
CCCCNCC(O)c1ccc(O)cc1 (stereo not given),2.31%,
CC(=O)NCCCOc1ccc(C(=O)N2CCC(N3C(=O)CCc4ccccc43)CC2)cc1,0%,
C1CN2CCC1CC2,-0.235%,
CCOC(=O)c1ccccc1C(=O)OCC,-6.77%,
Sc1ccccc1Cl,-0.412%,
CC(=O)[O][Hg][c]1ccccc1,,977 nM (active)
CCC(C)C(C)(COC(N)=O)COC(N)=O (stereo not given),-16.7%,
CC(CC(C(N)=O)(c1ccccc1)c1ccccc1)N(C)C (stereo not given),-1.42%,
CCCC1CCCCN1 (stereo not given),-0.619%,
CCCCCCn1c(=O)c(C(=O)Nc2ccc(C(=O)OCCC)cc2)c(O)c2ccccc21,0.937%,
O=[N+]([O-])c1cc([N+](=O)[O-])c2ccccc2c1,38.2% [at 115 µM],
Cc1cn(C[C@H](N)C(=O)O)c(=O)n(Cc2cc(-c3ccccc3)sc2C(=O)O)c1=O,0.812%,
C#CC(O)(C=CCl)CC (stereo not given),-1.73%,
O=[N+]([O-])c1ccc([As](=O)(O)O)cc1,-4.95%,
O=C(N[C@@H]1N=C(c2ccccc2F)c2cccc3c2N(CC3)C1=O)c1cc2ccccc2[nH]1,-18.9%,
CC[N+](CC)(CC)CC,-3%,

Structure (SMILES),"activity change, negative = inhibition",Potency
NC1(c2ccccc2)CCCCC1,-5.92% [at 115 µM],
c1ccc([C@@H]2C[C@H]2NC2CCNCC2)cc1,-28.7%,
C#CCN(C)[C@H](C)Cc1ccccc1,-3.79%,
O=C(N[C@H]1N=C(c2ccccc2F)c2cccc3c2N(CC3)C1=O)c1cc2ccccc2[nH]1,1.42%,
N#CC(O[C@@H]1O[C@H](CO[C@@H]2O[C@H](CO)[C@@H](O)[C@H](O)[C@H]2O)[C@@H](O)[C@H](O)[C@H]1O)c1ccccc1 (stereo not given in full),-11.2%,
CCCCCCC(=O)CCCCCC/C=C/C[C@@H](O)[C@H](O)[C@@](N)(CO)C(=O)O,2.81% [at 23.9 µM],
COC(=O)C1=CCCN(C)C1,0.836%,
COc1cc(N2CCN(C)CC2)ccc1N,-30.7%,
CC(Cc1ccccc1)NCCCCl (stereo not given),-2.57%,
CC(C)(C)NCC(O)c1ccccc1Cl (stereo not given),-2.56%,
c1cc2c(c(N3CCNCC3)c1)OCCO2,-5.6%,
COc1cccc([C@@]2(O)CCCC[C@@H]2CN(C)C)c1,27.5%,
CCOC(=O)NC(O)C(Cl)(Cl)Cl (stereo not given),-2.68%,
CC(C)(C)NCC(O)c1cc(Cl)c(N)c(C(F)(F)F)c1 (stereo not given),8.29%,
CCN(CC)CCOC(=O)C(O)(c1ccccc1)c1ccccc1,-27.8%,
CNC(C)Cc1ccccc1OC (stereo not given),1.48%,
O=[N+]([O-])O[C@H]1CO[C@H]2[C@@H]1OC[C@H]2O[N+](=O)[O-],-11.8%,
CSCC[C@@H](NC(=O)[C@@H](Cc1ccccc1)NC(=O)CNC(=O)CNC(=O)[C@@H](N)Cc1ccc(O)cc1)C(=O)O,-30.1%,
CC(=O)Nc1cc([As](=O)(O)O)ccc1O,-29.4%,
Nc1ccc([N+](=O)[O-])cc1,-0.109% [at 115 µM],
